# Assay outcomes from PubChem BioAssay.
# Rows were chosen to be rich in hits. Some 2.8% of all compounds tested hit in one or more screens of this group.
# SNCA viab count = reduces viability of HEK-293 SNCA reporter cells | HEK-293-SNCA-luc viability, GF-AFC fluorescence, 24 h | Potency, µM (top dose mostly 57.1 µM), for inactives: at the highest dose activity change, negative = cytotoxicity, actives largely listed as cytotoxic | 150,000 tested, 0.12% active | AID 1671193;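 also: potency is read from the fitted curve at half-maximal effect; 0% = DMSO-treated cells and -100% = medium-only wells without cells; nearly all actives have a fitted effect of over 30% in size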
#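 Cytotoxicity counterscreen: after 24 h compound treatment of genome-edited SNCA-luciferase HEK-293 cells, live-cell protease substrate GF-AFC read by fluorescence after 30 min; activity scaled between DMSO (0%) and medium-only (-100%), curves Hill-fitted.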
# IP6K1 inh = IP6K1 kinase inhibition | IP6K1 kinase, ADP-Glo luminescence, 2 h; active compounds read low | AID 1645851 | activity change, % (series mostly up to about 58 µM) | 140,000 tested, 0.81% active; in the data active = activity change below about -25%; also: % is scaled to controls: 0 for no effect and ±100 for the full control effect
# Target sequence (Q92551 whole entry, looked up): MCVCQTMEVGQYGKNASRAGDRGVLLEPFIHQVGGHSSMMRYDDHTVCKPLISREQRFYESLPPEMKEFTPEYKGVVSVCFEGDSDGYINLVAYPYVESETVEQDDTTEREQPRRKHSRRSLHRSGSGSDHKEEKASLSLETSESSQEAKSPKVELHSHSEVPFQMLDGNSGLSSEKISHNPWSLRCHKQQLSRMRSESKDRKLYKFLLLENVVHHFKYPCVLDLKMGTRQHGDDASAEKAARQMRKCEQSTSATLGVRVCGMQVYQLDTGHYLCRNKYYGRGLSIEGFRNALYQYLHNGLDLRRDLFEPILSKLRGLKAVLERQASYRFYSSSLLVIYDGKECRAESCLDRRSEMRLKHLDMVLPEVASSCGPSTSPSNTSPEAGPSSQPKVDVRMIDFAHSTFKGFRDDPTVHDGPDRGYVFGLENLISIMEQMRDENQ
#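 ADP-Glo luminescence measures ADP made by human IP6K1 during a 2 h RT reaction with ATP/IP6 (mix at 1.3 mM/130 uM); top library doses 57.5 and 19.1 uM final.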
# SNCA expr inhib = SNCA gene expression inhibition; HEK-293 SNCA-luciferase knock-in, luminescence, 24 h; Potency, µM (highest dose often 57.2 µM), inactives show top-dose activity change, negative = inhibition, actives largely listed as inhibitors; 140,000 tested, 0.17% active; AID 1671194;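 also: potency is read from the fitted curve at half-maximal effect; plate controls were DMSO cells for no effect and cell-free wells for full effect; nearly all actives have a fitted effect of over 45% in size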
# KDM5B inhibitor = KDM5B demethylase inhibition; Q9UGL1; KDM5B demethylase, FDH-coupled NADH fluorescence (FDH is formaldehyde dehydrogenase); Potency, µM (highest dose often 57.7 µM), hits mostly inhibitors; 220,000 tested, 2.6% active; AID 1347165; also: potency is read from the fitted curve at half-maximal effect; 0% is about no effect; nearly all actives have a fitted effect of over 70% in size
#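 Coupled FDH/NAD⁺ fluorescence readout. KDM5BΔAP 200 nM final; compound titration, 10 min RT preincubation; substrate mix 12.5 µM H3K4me3, 25 µM 2-OG, 50 µM Fe(II), 100 µM ascorbate, 0.25 mM NAD⁺, 0.25 U/mL FDH; ΔRFU over 30 min.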
# IP6K1 conf = confirmation of human IP6K1 inhibitors; shares compounds with IP6K1 inh; recombinant IP6K1 kinase, ADP-Glo luminescence, 2 h; Potency, µM (doses to about 49 µM), for inactives: top-dose activity change, negative = inhibition, actives largely listed as inhibitors; 1,200 tested, 13% active; AID 1645852; also: potency is read from the fitted curve at half-maximal effect; % is scaled to controls: 0 for no effect and ±100 for the full control effect; nearly all actives have a fitted effect of over 65% in size
# Active calls of the source: *; i = inactive; ? = inconclusive; . = no result shown; [ ] = another dose, or the depositor's remark. Unless noted, calls follow the shape of the dose curve; as a rule, active = well fitted curve in the direction sought with a large enough effect; inconclusive = small, poorly fitted or top-dose-only effect, or another doubt; inactive = no such curve, though single readings can be large; an effect the other way counts as inactive or inconclusive.
SMILES,SNCA viab count,IP6K1 inh,SNCA expr inhib,KDM5B inhibitor,IP6K1 conf
COc1ccc(NC(=O)CSc2ncc(-c3ccc(Cl)cc3)[nH]2)cc1OC,?,-12,-13%,?,.
O=C(Nc1ccc2nc3n(c(=O)c2c1)CCCCC3)c1cccc(C(F)(F)F)c1,?,-25*,-21%,i,5%
CCOC(=O)c1ccc(NC(=O)CC2C(=O)N(c3ccc(F)cc3)C(=O)N2Cc2ccc(C)cc2)cc1 (configuration not stated),-19%,-29*,?,i,?
Cc1cccc(NC(=O)c2cc(-c3ccc[nH]3)n[nH]2)c1,6%,-9,47%,?,?
COc1cc(C#N)ccc1OCc1cccc(C#N)c1,.,.,.,i,.
Cc1ccc(NS(=O)(=O)c2ccc3[nH]c4c(c3c2)CCCC4)cc1N(C)C,-23%,-27*,?,?,-7%
CC1CCN(C(=O)CC#N)CC1N(C)c1ncnc2[nH]ccc12 (configuration not stated),7%,-8,.,.,-3%
COc1ccc(CCC(=O)NCc2ccc3c(c2)CCN3C(=O)c2ccc(Cl)cc2)cc1,?,-28*,1%,i,9%
Cc1nc2cc(-c3cccc(F)c3)nn2c(C)c1CCC(=O)NC(C)c1ccccc1 (configuration not stated),?,-25*,?,?,1%
Cc1ccc(-c2nnc(C3CN(C(=O)c4ccc(C)s4)CC34CCOCC4)o2)cc1 (configuration not stated),-19%,22,6%,i,.
Cc1ccc2c(c1)C(c1ccc(F)cc1)N(C(=O)c1cccc(C(F)(F)F)c1)CC(=O)N2 (configuration not stated),-28%,-26*,?,i,?
O=C(Nc1noc2ccccc12)c1ccc(F)cc1,18%,-48*,-75%,i,?
COc1cccc(-c2noc(CC3CCN(C(=O)COc4cccc(C)c4)CC3)n2)c1,-12%,-25*,-17%,?,-18%
O=C1CCC2(CCCO2)CCN1Cc1cccc(F)c1F (configuration not stated),-2%,-31*,42%,i,-9%
CCOc1ccc(C2Cn3nnc(-c4nc(-c5ccsc5)no4)c3CO2)cc1 (configuration not stated),-1%,-27*,31%,25µM*,-14%
CC#CCN(Cc1ccco1)C(=O)C1CCC(=O)N(Cc2ccccc2F)C1 (configuration not stated),.,.,.,i,.
COc1cc(OC)c(C(=O)N2CCCC[C@H](N(C)C)C2)cc1OC,-3%,-10,10%,i,.
CC(C)C(=O)Nc1ccc2c(N3CCCCC3)ncnc2c1,0%,17,8%,i,.
COc1ccccc1C(=O)N[C@@H]1CN(c2ncccn2)C[C@H]1CN(C)C,2%,5,1%,?,.
Cc1cccc(-c2[nH]c(C(C)(C)C)nc2-c2ccc3c(c2)OCO3)n1,-16%,.,-31%,.,.
COc1ccc(-c2ccc(C(=O)N3CCCC3)c(Cl)c2)nn1,.,-69*,.,.,?
CCCn1c(C)cnc1CC1CCCN(S(=O)(=O)c2cccs2)C1 (configuration not stated),-2%,2,-1%,i,.
O=C(O)Cn1nnc(-c2ccc(OCc3cccc(C(F)(F)F)c3)cc2)n1,1%,-30*,6%,?,?
Cc1ccccc1NC(=O)CCn1nc(-c2ccccc2)c2ccccc2c1=O,-15%,-25*,-6%,i,-10%
COCCOc1ccc2c(n1)CCN(C(=O)Cc1ccc(C)cc1)C2,0%[12.5 µM],15,-5%,?,.
SMILES,SNCA viab count,IP6K1 inh,SNCA expr inhib,KDM5B inhibitor,IP6K1 conf
Cn1nnnc1Sc1ncnc2scc(-c3ccc(Cl)cc3)c12,.,.,.,.,1%
Fc1cc(-c2cccc3ncc(-c4cnn(C5CCNCC5)c4)nc23)cc(F)c1CN1CCOCC1,?,12,?,.,-4%
COc1ccc(-c2cn3c(n2)sc2cc(C(=O)NCCCN4CCCCCC4)ccc23)cc1,-26%,-62*,46%,?,-4%
CN(C)C(=O)c1ccc2c(c1)N(C)C(CC(=O)NCC(C)(C)O)CO2 (configuration not stated),5%,3,?,i,.
Cc1noc(-c2cccc(OC3CN(C(=O)c4cnn(C)c4)C3)c2)n1,-4%,13,1%,i,.
CCn1c(=O)c2cc(C(=O)N(CC(C)C)CC(C)C)sc2c2ccccc21,16%,-26*,-4%,i,-8%
FC(F)(F)c1ccccc1-c1nc(NCc2ccccc2)c2ccccc2n1,.,.,.,.,31%
CCn1nccc1C(=O)N1C[C@@H]2CCCN3CCC[C@@H]([C@H]23)[C@H]1CCCC(=O)NC,1%,-6,13%,i,.
Cc1ccc(Cn2c(C3CCN(C(=O)c4ccccc4Cl)CC3)n[nH]c2=O)cc1,1%,1,-1%,i,.
CCOC(=O)C1CCCN(C(=O)c2ccc3c(c2)sc2nc(-c4cccc(OC)c4)cn23)C1 (configuration not stated),1%,-31*,42%,?,3%
COCCOC1CCN(C(=O)Nc2cccc(F)c2)CC1,7%[12.5 µM],-7,5%,i,.
CCOc1ccc(CCNC(=O)CCCc2cc(-c3ccc(OCC)cc3)on2)cc1,-2%,6,-25%,i,.
CC(=O)N1CCN(C(=O)Cc2ccc(Nc3ncc(F)c(Nc4ccc(C(=O)Nc5ccccc5Cl)cc4)n3)cc2)CC1,?,-30*,.,.,?
O=C1C(=O)N(CCc2ccccc2)C(c2ccc(Cl)cc2)/C1=C(\O)c1ccc2c(c1)OCCO2 (configuration not stated),.,.,.,i,.
Cc1nonc1CN(C)C(=O)c1csc2nc(-c3cccc(C(F)(F)F)c3)cn12,8%,0,5%,i,.
COc1ccc(C2Cn3nnc(C(=O)N4CCN(C(=O)CCc5ccccc5)CC4)c3CO2)cc1 (configuration not stated),-4%,-25*,?,?,21%
CCc1ccc(CNC(=O)C2CCCN(S(=O)(=O)c3ccc4c(ccn4C)c3)C2)cc1 (configuration not stated),4%,-26*,-23%,i,-4%
Cc1nn(-c2ccccc2)c(C)c1CN(C)S(=O)(=O)c1ccc(F)cc1,.,.,.,i,.
CCCCn1nc(C(=O)Nc2ccc(OC)c(Cl)c2)c2ccccc2c1=O,.,.,.,i,.
CC1=CC(C)C2(COC(CCc3ccccc3)OC2)C(C)C1 (configuration not stated),.,.,.,i,.
N=c1c2c(-c3ccccc3)cn(Cc3ccccc3)c2ncn1CCCO,.,.,.,.,-1%
CCn1nccc1C(=O)N1CCC2(CC1)C(OC)C(=O)N2CC1CC1 (configuration not stated),0%,3,-13%,i,.
COc1cc2ccccc2cc1C(=O)Nc1ccc2oc(-c3cccc(C)c3)nc2c1,5%,-28*,20%,?,25%
Cc1cccc(Nc2sc(C(=O)c3ccc(Cl)cc3)c(N)c2C(N)=O)c1,-9%,-39*,0%,?,-10%
O=C(CCn1c2c(c3ccccc31)CCCC2)N1CCc2nc3cc[nH]n3c(=O)c2C1,-2%,6,-26%,i,.
